Common to all, as to experiment: DAPPL (digital affinity profiling via proximity ligation, sequencing); 10 mM Tris-HCl pH 7.5, 50 mM NaCl, 1 mM DTT, 4% glycerol, room temperature, 30 min; GST-TFs on glutathione beads, 16-mer random dsDNA library, 0.1% formaldehyde crosslink after washing; high values mean tight binding
Holding throughout (conditions): protein: recombinant; tags: N-terminal GST; dsDNA, one strand shown

For one assay, the target named is T1, ERF (Homo sapiens, UniProt P50548 1-548).
T1 sequence: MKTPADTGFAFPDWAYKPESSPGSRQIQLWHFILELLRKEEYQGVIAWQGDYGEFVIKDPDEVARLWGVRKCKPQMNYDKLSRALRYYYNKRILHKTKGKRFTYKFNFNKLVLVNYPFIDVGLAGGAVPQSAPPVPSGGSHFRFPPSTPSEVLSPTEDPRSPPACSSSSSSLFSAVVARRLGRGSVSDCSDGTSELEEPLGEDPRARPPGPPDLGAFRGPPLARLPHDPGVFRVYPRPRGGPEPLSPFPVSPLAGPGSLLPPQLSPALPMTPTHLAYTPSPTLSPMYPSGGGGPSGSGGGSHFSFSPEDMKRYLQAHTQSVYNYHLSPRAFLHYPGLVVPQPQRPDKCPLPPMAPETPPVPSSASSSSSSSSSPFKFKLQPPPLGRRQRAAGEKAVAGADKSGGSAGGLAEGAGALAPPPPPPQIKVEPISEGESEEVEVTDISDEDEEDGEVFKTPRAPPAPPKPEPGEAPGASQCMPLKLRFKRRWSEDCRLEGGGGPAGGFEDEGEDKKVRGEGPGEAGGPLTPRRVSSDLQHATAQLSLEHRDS
Summed up: (§1)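 The binding signal reported is, for every hexamer, its read frequency for a factor over its read frequency for the tag-only sample. Reads came from pools of yeast-expressed, GST-fused human transcription factors on glutathione beads, barcoded with DNA and mixed with that sample, which were incubated with 200 nmole of a random double-stranded 16-mer DNA library in Tris/NaCl/DTT/glycerol buffer at room temperature for 30 min. After washing, the pools were crosslinked with 0.1% formaldehyde, proximity-ligated with BsaI/T4 ligase for 1 h at 37 °C, PCR-amplified and sequenced on an Illumina NextSeq500.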

For a further assay, the target named is T2, ETV3L (Homo sapiens, UniProt Q6ZN32 1-361).
T2 sequence: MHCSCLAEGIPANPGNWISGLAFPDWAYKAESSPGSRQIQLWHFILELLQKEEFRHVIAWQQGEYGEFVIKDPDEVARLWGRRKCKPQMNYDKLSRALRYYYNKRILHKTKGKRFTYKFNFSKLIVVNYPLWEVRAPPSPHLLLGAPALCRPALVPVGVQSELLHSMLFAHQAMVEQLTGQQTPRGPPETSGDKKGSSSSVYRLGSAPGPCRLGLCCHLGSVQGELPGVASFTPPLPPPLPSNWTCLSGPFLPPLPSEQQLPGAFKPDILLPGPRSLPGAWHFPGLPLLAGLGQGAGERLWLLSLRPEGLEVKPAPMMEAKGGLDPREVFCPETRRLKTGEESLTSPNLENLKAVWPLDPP
Summed up: as §1

A further assay has as its target T3, ETS2 (Homo sapiens, UniProt P15036 1-469).
T3 sequence: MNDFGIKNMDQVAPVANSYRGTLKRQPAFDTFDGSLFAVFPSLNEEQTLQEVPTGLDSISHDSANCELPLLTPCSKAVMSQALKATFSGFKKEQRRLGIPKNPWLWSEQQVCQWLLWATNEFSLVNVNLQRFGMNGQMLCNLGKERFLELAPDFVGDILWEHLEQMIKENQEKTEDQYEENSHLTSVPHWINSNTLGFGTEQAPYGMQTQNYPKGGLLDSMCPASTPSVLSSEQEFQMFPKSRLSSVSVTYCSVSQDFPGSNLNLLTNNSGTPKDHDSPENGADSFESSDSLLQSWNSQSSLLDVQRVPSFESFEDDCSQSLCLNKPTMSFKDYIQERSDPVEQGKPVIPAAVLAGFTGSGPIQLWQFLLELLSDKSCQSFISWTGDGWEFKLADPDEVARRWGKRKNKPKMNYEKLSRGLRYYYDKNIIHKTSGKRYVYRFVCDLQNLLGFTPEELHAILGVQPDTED
In outline: as §1

The next assay deals with T4, SPDEF (Homo sapiens, UniProt O95238 1-335).
T4 sequence: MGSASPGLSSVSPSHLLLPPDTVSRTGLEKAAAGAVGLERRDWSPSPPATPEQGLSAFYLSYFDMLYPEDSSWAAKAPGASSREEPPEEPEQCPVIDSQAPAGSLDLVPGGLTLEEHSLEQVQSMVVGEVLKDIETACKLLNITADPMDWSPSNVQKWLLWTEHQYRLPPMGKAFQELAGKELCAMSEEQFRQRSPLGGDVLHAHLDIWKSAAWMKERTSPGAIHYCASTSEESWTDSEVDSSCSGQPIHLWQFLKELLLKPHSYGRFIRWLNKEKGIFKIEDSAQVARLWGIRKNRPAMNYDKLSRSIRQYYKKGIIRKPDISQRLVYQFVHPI
Summed up:
as §1

A further assay has as its target T5, ETV7 (Homo sapiens, UniProt Q9Y603 1-341).
T5 sequence: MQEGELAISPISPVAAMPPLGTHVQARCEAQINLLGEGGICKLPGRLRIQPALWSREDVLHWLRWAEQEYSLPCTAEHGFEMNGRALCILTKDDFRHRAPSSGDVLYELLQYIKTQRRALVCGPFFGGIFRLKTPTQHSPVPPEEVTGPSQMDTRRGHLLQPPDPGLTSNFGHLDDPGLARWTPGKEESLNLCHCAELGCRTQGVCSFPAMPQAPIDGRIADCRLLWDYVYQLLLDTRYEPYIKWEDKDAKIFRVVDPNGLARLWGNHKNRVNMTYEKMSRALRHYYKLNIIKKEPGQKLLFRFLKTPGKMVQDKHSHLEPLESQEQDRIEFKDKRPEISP
In outline: as §1

For another assay, the target named is T6, ELF5 (Homo sapiens, UniProt Q9UKW6-2 1-255).
T6 sequence: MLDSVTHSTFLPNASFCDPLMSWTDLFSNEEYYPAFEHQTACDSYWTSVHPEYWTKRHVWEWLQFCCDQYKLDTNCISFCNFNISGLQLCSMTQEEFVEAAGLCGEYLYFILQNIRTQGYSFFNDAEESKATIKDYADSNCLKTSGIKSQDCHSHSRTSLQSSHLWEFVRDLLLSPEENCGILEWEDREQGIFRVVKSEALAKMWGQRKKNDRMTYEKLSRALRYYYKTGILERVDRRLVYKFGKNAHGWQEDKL
Summed up: as §1

Another assay addresses T7, ETV3 (Homo sapiens, UniProt P41162-2 1-143).
T7 sequence: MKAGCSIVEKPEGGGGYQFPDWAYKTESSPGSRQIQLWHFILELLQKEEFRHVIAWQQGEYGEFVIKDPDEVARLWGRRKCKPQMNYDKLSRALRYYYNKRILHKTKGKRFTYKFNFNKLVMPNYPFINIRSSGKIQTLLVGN
In outline:
as §1

In another assay the target is ETV6 (Homo sapiens, UniProt P41212 1-452). In outline:
as §1

Eight sequences from paper PMC7862700, “An all-to-all approach to the identification of sequence-specific readers for epigenetic DNA modifications on cytosine” can be followed below.

Sequence of ETV6 (P41212 whole entry): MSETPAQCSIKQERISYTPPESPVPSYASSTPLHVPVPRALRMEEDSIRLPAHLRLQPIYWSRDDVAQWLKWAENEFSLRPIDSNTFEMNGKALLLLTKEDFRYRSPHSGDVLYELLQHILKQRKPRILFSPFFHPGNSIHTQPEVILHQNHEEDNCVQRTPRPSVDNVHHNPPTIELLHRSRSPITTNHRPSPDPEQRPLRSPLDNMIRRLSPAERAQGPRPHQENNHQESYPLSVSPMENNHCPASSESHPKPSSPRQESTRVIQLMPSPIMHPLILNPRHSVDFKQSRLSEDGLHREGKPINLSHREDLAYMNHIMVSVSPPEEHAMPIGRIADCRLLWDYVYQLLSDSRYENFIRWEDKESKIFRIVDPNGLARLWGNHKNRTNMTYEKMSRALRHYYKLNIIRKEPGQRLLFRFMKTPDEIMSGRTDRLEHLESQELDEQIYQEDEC

Turning to GCTCAA, the binding signal was 1.08 fold enrichment (6-mer frequency, TF over GST control) with ERF; 1.13 fold enrichment (6-mer frequency, TF over GST control) with ETV3L; 1.11 fold enrichment (6-mer frequency, TF over GST control) with ETS2; 1.04 fold enrichment (6-mer frequency, TF over GST control) with SPDEF; 1.16 fold enrichment (6-mer frequency, TF over GST control) with ETV7; 1 fold enrichment (6-mer frequency, TF over GST control) in the assay with ELF5. For the same sequence, the binding signal with ETV3 was 1.04 fold enrichment (6-mer frequency, TF over GST control); with ETV6, 1.1 fold enrichment (6-mer frequency, TF over GST control).
Consider CTCATG, for which the binding signal with ERF was 1.18 fold enrichment (6-mer frequency, TF over GST control); with ETV3L, 1.22 fold enrichment (6-mer frequency, TF over GST control); with ETS2, 1.21 fold enrichment (6-mer frequency, TF over GST control); in the assay with SPDEF, 1.18 fold enrichment (6-mer frequency, TF over GST control); with ETV7, 1.18 fold enrichment (6-mer frequency, TF over GST control); with ELF5, 1.19 fold enrichment (6-mer frequency, TF over GST control). For the same sequence, the binding signal in the assay with ETV3 was 1.22 fold enrichment (6-mer frequency, TF over GST control); with ETV6, 1.17 fold enrichment (6-mer frequency, TF over GST control).
For the sequence ATTAAA, the binding signal with ERF was 1.3 fold enrichment (6-mer frequency, TF over GST control); with ETV3L, 1.24 fold enrichment (6-mer frequency, TF over GST control); with ETS2, 1.12 fold enrichment (6-mer frequency, TF over GST control); in the assay with SPDEF it was 1.14 fold enrichment (6-mer frequency, TF over GST control); in the assay with ETV7 it was 1.1 fold enrichment (6-mer frequency, TF over GST control); with ELF5, 1.12 fold enrichment (6-mer frequency, TF over GST control). Further, the binding signal with ETV3 is 1.12 fold enrichment (6-mer frequency, TF over GST control); in the assay with ETV6, 1.18 fold enrichment (6-mer frequency, TF over GST control).
As for TCTCTG, the binding signal with ERF is 1.49 fold enrichment (6-mer frequency, TF over GST control); in the assay with ETV3L, 1.49 fold enrichment (6-mer frequency, TF over GST control); in the assay with ETS2, 1.61 fold enrichment (6-mer frequency, TF over GST control); with SPDEF, 1.5 fold enrichment (6-mer frequency, TF over GST control); in the assay with ETV7 it was 1.29 fold enrichment (6-mer frequency, TF over GST control); in the assay with ELF5, 1.42 fold enrichment (6-mer frequency, TF over GST control). The binding signal is 1.48 fold enrichment (6-mer frequency, TF over GST control) with ETV3 and 1.52 fold enrichment (6-mer frequency, TF over GST control) in the assay with ETV6.
Regarding AAAGTA, the binding signal in the assay with ERF is 1.11 fold enrichment (6-mer frequency, TF over GST control); with ETV3L, 1.18 fold enrichment (6-mer frequency, TF over GST control); with ETS2 it was 1.17 fold enrichment (6-mer frequency, TF over GST control); in the assay with SPDEF it was 1.13 fold enrichment (6-mer frequency, TF over GST control); with ETV7 it was 1.21 fold enrichment (6-mer frequency, TF over GST control); with ELF5 it was 1.18 fold enrichment (6-mer frequency, TF over GST control). Besides, the binding signal was 1.14 fold enrichment (6-mer frequency, TF over GST control) with ETV3 and 1.15 fold enrichment (6-mer frequency, TF over GST control) with ETV6.
As to TTGTGC, the binding signal is 1.31 fold enrichment (6-mer frequency, TF over GST control) with ERF; 1.12 fold enrichment (6-mer frequency, TF over GST control) with ETV3L; 1.17 fold enrichment (6-mer frequency, TF over GST control) in the assay with ETS2; 1.15 fold enrichment (6-mer frequency, TF over GST control) with SPDEF; 1.08 fold enrichment (6-mer frequency, TF over GST control) with ETV7; 1.23 fold enrichment (6-mer frequency, TF over GST control) with ELF5. Further, the binding signal with ETV3 was 1.15 fold enrichment (6-mer frequency, TF over GST control); with ETV6, 1.23 fold enrichment (6-mer frequency, TF over GST control).
As to TCTCAC, the binding signal with ERF was 1.44 fold enrichment (6-mer frequency, TF over GST control); in the assay with ETV3L, 1.33 fold enrichment (6-mer frequency, TF over GST control); with ETS2, 1.35 fold enrichment (6-mer frequency, TF over GST control); with SPDEF it was 1.23 fold enrichment (6-mer frequency, TF over GST control); with ETV7, 1.24 fold enrichment (6-mer frequency, TF over GST control); with ELF5, 1.37 fold enrichment (6-mer frequency, TF over GST control). Further, the binding signal with ETV3 is 1.34 fold enrichment (6-mer frequency, TF over GST control); in the assay with ETV6, 1.32 fold enrichment (6-mer frequency, TF over GST control).
Regarding TTACAA, the binding signal is 1.23 fold enrichment (6-mer frequency, TF over GST control) in the assay with ERF; 1.1 fold enrichment (6-mer frequency, TF over GST control) with ETV3L; 1.16 fold enrichment (6-mer frequency, TF over GST control) in the assay with ETS2; 1.22 fold enrichment (6-mer frequency, TF over GST control) with SPDEF; 1.11 fold enrichment (6-mer frequency, TF over GST control) with ETV7; 1.17 fold enrichment (6-mer frequency, TF over GST control) with ELF5. For the same sequence, the binding signal was 1.08 fold enrichment (6-mer frequency, TF over GST control) in the assay with ETV3 and 1.09 fold enrichment (6-mer frequency, TF over GST control) with ETV6.
